This is an account of results in PubChem BioAssay (NCI).

The panel holds about 83,000 compounds, 20% with a hit somewhere; the sample as a whole holds those more often.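 A percent growth of 40 corresponds to 60% growth inhibition; 0 means no net growth; -100 means all cells died. Active threshold: below 10.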 A number with no mark means an inactive call. Calls of active or inactive are those of the source.

What all share (assay): NCI-60 one-dose screen, 48 h (100 = growth as untreated, 0 = no growth, -100 = all killed)
Settings in all cases: 10 µM unless noted

In experiment [1] the test system is HCT-15 colon.
In experiment [2] the test system is HT29 colon.
Experiment [3] concerns SNB-75 CNS.
For experiment [4], the system named is SNB-19 CNS.
Experiment [5] has as its system U251 CNS.
Experiment [6] concerns PC-3 prostate.
The test system of experiment [7] is SK-MEL-5 melanoma.
Experiment [8] relates to UACC-62 melanoma.
Experiment [9] has as its system LOX IMVI melanoma.
The test system of experiment [10] is SK-MEL-28 melanoma.
The subject of experiment [11] is SK-MEL-2 melanoma.
The test system of experiment [12] is EKVX NSCLC.
Experiment [13] deals with SN12C renal.
Experiment [14] deals with UO-31 renal.
Experiment [15] deals with TK-10 renal.
The subject of experiment [16] is ACHN renal.
Experiment [17] has as its system CAKI-1 renal.
For experiment [18], the system named is A498 renal.
Experiment [19] has as its system CCRF-CEM leukemia.
The test system of experiment [20] is MOLT-4 leukemia.

As to `CN(C)C1CN(C(=O)c2cc(-c3ccc4ncnc(N5CCc6cc(F)c(Cl)cc65)c4c3)cnc2N)C1`, the growth in experiment [1] was 7.17% (active); in experiment [2], 14.8%; in experiment [3], -27% (active); in [4] it was 23.5%; in experiment [5], 25%; in experiment [6], 7.13% (active). In addition, the growth in experiment [7] was -20.8% (active); in experiment [8] it was -19.7% (active); in experiment [9], 7.5% (active); in experiment [10], 8.13% (active); in experiment [11] it was -11.5% (active); in experiment [12] it was 10.1%. The growth in [13] is 11.1%; in [14] it was 7.34% (active); in experiment [15], 5.66% (active); in experiment [16], 10.8%; in experiment [17], 0.593% (active); in experiment [18], -78.2% (active). The growth in [19] is 15.7%; in experiment [20], 4.86% (active).
Regarding `O=C1Nc2ccc(Cl)cc2/C1=C/c1ccc[nH]1`, the growth in [1] was 34.2%; in experiment [2] it was 107%; in [3], 114%; in [4], 106%; in [5], 100%; in experiment [6] it was 111%. For the same compound, the growth in experiment [7] is 77.5%; in experiment [8] it was 102%; in [9], 95.5%; in experiment [10], 129%; in experiment [11], 96.2%; in [12], 32.8%. Moreover, the growth in experiment [13] is 87.5%; in experiment [14], 47.7%; in experiment [15], 61.4%; in experiment [16] it was 59.6%; in experiment [17], 45.7%; in [18] it was 134%. Moreover, the figures for the growth in [19] and in experiment [20] were 96.2% and 83.4%, respectively.
As to `COC(=O)Cn1c2c(c3c(OC)cccc31)C(=O)c1ccccc1-2`, the growth is 101% in [1]; 95.8% in experiment [2]; 90.8% in experiment [3]; 90.5% in [4]; 89.9% in experiment [5]; 87.4% in experiment [6]. Further, the growth in experiment [7] was 102%; in experiment [8], 93.3%; in experiment [9], 91.8%; in experiment [10], 97.1%; in experiment [11], 109%; in experiment [12], 103%. The growth in experiment [13] was 91.4%; in [14], 82.5%; in experiment [15] it was 115%; in [16], 94.9%; in [17] it was 110%; in [18], 101%. Besides, the results for the growth in experiment [19] and in experiment [20] were 81.4% and 83.8%, respectively.
Take `COc1ccc(CN2C(=O)OC(C)(COC(C)=O)C2=O)cc1` (stereo not given): the growth in experiment [1] is 102%; in experiment [2], 107%; in [3] it was 100%; in [4], 102%; in experiment [5], 104%; in [6] it was 101%. The growth is 101% in experiment [7]; 95.6% in experiment [8]; 100% in experiment [9]; 101% in experiment [10]; 111% in [11]; 107% in experiment [12]. Besides, the growth is 99.8% in experiment [13]; 95% in experiment [14]; 104% in experiment [15]; 102% in [16]; 94.8% in [17]; 103% in experiment [18]. In addition, the growth in [19] was 99.5%; in [20], 95.6%.
For the compound `Clc1ccc(Nc2ncc(Cc3cccc(Cl)c3Cl)s2)cc1`, the growth in experiment [1] was 92.3%; in experiment [2], 95.7%; in [3] it was 116%; in experiment [4], 98%; in experiment [5], 85.7%; in [6] it was 88%. For the same compound, the growth is 97.1% in experiment [7]; 81.6% in experiment [8]; 97.7% in [9]; 95.6% in experiment [10]; 101% in experiment [11]; 97.9% in experiment [12]. Further, the growth in experiment [13] was 90.8%; in experiment [14], 72.5%; in experiment [15] it was 98.3%; in experiment [16], 97.5%; in experiment [17], 87.7%; in experiment [18] it was 93.7%. For the same compound, the growth in experiment [19] is 94%; in experiment [20], 86.7%.
Regarding `Cc1c2ccccc2nc2cc3c(cc12)[C@H]1CC[C@]2(C)C(=O)CC[C@H]2[C@@H]1CC3`, the growth in experiment [1] is 90.3%; in experiment [2] it was 99.9%; in experiment [3], 66.4%; in experiment [4], 84.9%; in [5] it was 92%; in experiment [6], 80.6%. Moreover, the growth in experiment [7] was 88.8%; in [8], 88.1%; in experiment [9], 97.8%; in experiment [10], 111%; in experiment [11] it was 103%; in experiment [12], 91.5%. Also, the growth in experiment [13] was 95.4%; in experiment [14] it was 74%; in experiment [15] it was 111%; in [16], 95%; in [17] it was 73.7%; in [18] it was 104%. Further, the growth was 97.4% in [19] and 80.8% in experiment [20].
Take `CCSc1ccnc(N)n1`: the growth in [1] was 102%; in [2], 113%; in experiment [3] it was 95.2%; in experiment [4], 103%; in experiment [5], 105%; in [6] it was 96%. Further, the growth in experiment [7] is 107%; in [8] it was 99%; in experiment [9] it was 99.9%; in [10], 114%; in [11], 106%; in experiment [12], 104%. For the same compound, the growth was 106% in [13]; 97.7% in [14]; 101% in experiment [15]; 96.8% in experiment [16]; 82.1% in [17]; 98.1% in [18]. In addition, the growth in [19] was 97.3%; in [20], 124%.
Turning to `CCOC(=O)CC1CSC(N/N=C/c2ccc(F)c(Br)c2)=N1` (stereo not given), the growth is 101% in [1]; 84.8% in experiment [2]; 109% in experiment [3]; 110% in experiment [4]; 94.7% in [5]; 103% in [6]. Besides, the growth in experiment [7] is 101%; in experiment [8], 103%; in experiment [9], 101%; in experiment [10], 107%; in experiment [11] it was 104%; in experiment [12], 104%. In addition, the growth in experiment [13] was 114%; in experiment [14] it was 82.9%; in [15] it was 102%; in experiment [16] it was 106%; in experiment [17], 95.5%; in experiment [18], 95.7%. For the same compound, the growth is 90% in experiment [19] and 88.5% in experiment [20].
